Test results taken from PubChem BioAssay (NCATS).
Records with an inconclusive call do not appear. Where a call stands in place of a potency, no number is given. Values without a mark were called inactive. Calls of active or inactive are those of the source. The call rests on the fitted dose curve; in most records, active means well fitted inhibition curve with a large enough effect; inconclusive means small, poorly fitted or top-dose-only effect; inactive means flat fitted curve, though single readings scatter.

Assay: P-glycoprotein substrates identified in KB-8-5-11 adenocarcinoma cell line, qHTS therapeutic library screen (AID 1346987); further: nearly all actives have a fitted effect of over 65% in size
Settings: KB-8-5-11 (P-gp overexpressing) viability, CellTiter-Glo, 72 h; series mostly up to 44.5 µM
Outline: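 Human cervical adenocarcinoma KB-8-5-11 cells, selected in colchicine to over-express P-gp and assayed without it, were exposed for 72 h to titrated compounds. An ATP-based luminescent viability signal gave AC50.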
Potency means the concentration at half of the fitted maximal effect.

SMILES	Potency	outcome	activity change, negative = cytotoxicity
C[C@H](CCC(=O)O)[C@H]1CC[C@H]2[C@@H]3[C@H](O)C[C@@H]4C[C@H](O)CC[C@]4(C)[C@H]3CC[C@]12C	inactive		
O=C(/C=C/c1ccc(O)c(O)c1)OCc1ccccc1O[C@@H]1O[C@H](CO)[C@@H](O)[C@H](O)[C@H]1O	inactive		
C=C1C[C@]23C[C@H]1CC[C@H]2[C@]1(C)CCC[C@@]2(CO)C(=O)O[C@H]([C@H]21)[C@@H]3O	inactive		
CCc1ccc2c(c1)N(CC(C)CN(C)C)c1ccccc1S2 (stereo not given)	25.9 µM (active)		
CC(=C/C(=O)O)/C=C/[C@]1(O)[C@@]2(C)CO[C@]1(C)C[C@H](O[C@@H]1O[C@H](CO)[C@@H](O)[C@H](O)[C@H]1O)C2	inactive		
COC(=O)C[C@@H]1C(C(=O)O)=CO[C@@H](O[C@@H]2O[C@H](CO)[C@@H](O)[C@H](O)[C@H]2O)/C1=C\COC(=O)/C=C\c1ccccc1	inactive		
CCC(CC)n1ccc2c(C(=O)NCc3c(C)cc(C)[nH]c3=O)cc(C#N)cc21	inactive		
CC(O)(CC(=O)O)CC(=O)O[C@@H]1[C@@H](O)[C@H](OCCc2ccccc2)O[C@H](CO)[C@H]1O (stereo not given in full)	inactive		
C[C@H]1[C@H](C)CC[C@]2(C(=O)O[C@@H]3O[C@H](CO)[C@@H](O)[C@H](O)[C@H]3O)CC[C@]3(C(=O)O)C(=CCC4[C@@]5(C)CC[C@H](O[C@@H]6O[C@H](CO)[C@@H](O)[C@H](O)[C@H]6O)C(C)(C)C5CC[C@]43C)[C@H]12 (stereo not given in full)		inactive [at 9.29 µM]	
CC1C/C=C/C=C\CCCCC(O)C/C=C/C(=O)O1 (stereo not given)	inactive		
CN1CCC(c2c[nH]c3ccc(NC(=O)c4ccc(F)cc4)cc23)CC1	inactive		
CCNC(=O)[C@@H]1CCCN1C(=O)[C@H](CCCN=C(N)N)NC(=O)[C@H](CC(C)C)NC(=O)[C@@H](Cc1c[nH]c2ccccc12)NC(=O)[C@H](Cc1ccc(O)cc1)NC(=O)[C@H](CO)NC(=O)[C@H](Cc1c[nH]c2ccccc12)NC(=O)[C@H](Cc1cnc[nH]1)NC(=O)[C@@H]1CCC(=O)N1	8.2 µM (active)		
CCCC(=O)O[C@]1(C(=O)CCl)[C@H](C)C[C@@H]2[C@H]3CCC4=CC(=O)C=C[C@]4(C)[C@@]3(F)C(=O)C[C@@]21C	13 µM (active)		
C/C=C/C1=CC2=CC(=O)C(C)(O)C(OC(=O)c3c(C)cc(O)cc3O)C2CO1 (stereo not given)	inactive		
NCc1ccccc1CC(=O)N[C@@H]1C(=O)N2C(C(=O)O)=C(CSc3nnnn3CC(=O)O)CS[C@H]12	inactive		
CC1(C)CC[C@]2(C(=O)O[C@@H]3O[C@H](CO)[C@@H](O)[C@H](O)[C@H]3O)CC[C@]3(C)C(=CCC4[C@@]5(C)C[C@@H](O)[C@H](O)C(CO)(CO)C5CC[C@]43C)C2[C@@H]1O (stereo not given in full)	inactive		
CC1(C)C(O)CCC2(C)C1C(O)C=C1COC(=O)C12O (stereo not given)	inactive		
CC1(C)CCCC2(C)C3=C(C(=O)OC3O)C(O)CC12 (stereo not given)	inactive		
CC1(C)C(C=C(Cl)Cl)C1C(=O)OCc1cccc(Oc2ccccc2)c1 (stereo not given)	inactive		
CCCCC(=O)O[C@]1(C(=O)CO)[C@H](C)C[C@H]2[C@@H]3CCC4=CC(=O)C=C[C@]4(C)[C@@]3(F)[C@@H](O)C[C@@]21C	inactive		

SMILES	Potency	outcome	activity change, negative = cytotoxicity
NC(Cc1c[nH]c2ccccc12)C(=O)NC(CCC(=O)O)C(=O)O (stereo not given)	inactive		
C=C1CC[C@@H]2[C@](C)(CC[C@H](O)[C@@]2(C)CCC=C(C)C)[C@@H]1Cc1c[nH]c2ccccc12	inactive		
CC[C@H]1OC(=O)C[C@@H](O)[C@H](C)[C@@H](O[C@@H]2O[C@H](C)[C@@H](O)[C@H](N(C)C)[C@H]2O)[C@@H](CCN2C[C@H](C)C[C@H](C)C2)C[C@@H](C)C(=O)/C=C/C(C)=C/[C@@H]1CO[C@@H]1O[C@H](C)[C@@H](O)[C@@H](OC)[C@H]1OC	inactive		
CC1(CCC(=O)O)C(=O)C=CC23CC4CC(OC4(C)C2O)C13 (stereo not given)	inactive		
CC1=CC[C@]2(C(=O)O[C@@H]3O[C@H](CO[C@@H]4O[C@H](CO)[C@@H](O[C@@H]5O[C@@H](C)[C@H](O)[C@@H](O)[C@H]5O)[C@H](O)[C@H]4O)[C@@H](O)[C@H](O)[C@H]3O)CC[C@]3(C)C(CCC4[C@@]5(C)C[C@@H](O)[C@H](O)[C@@](C)(CO)C5CC[C@]43C)C2C1C (stereo not given in full)			8.32% [at 9.29 µM]
CC(C)N(C[C@H]1O[C@@H](n2cnc3c(N)ncnc32)[C@H](O)[C@@H]1O)C1CC(CCc2nc3ccc(C(C)(C)C)cc3[nH]2)C1 (stereo not given in full)	inactive		
CC1CCC2(NC1)OC1C(=O)C3C4CCC5CC(O[C@@H]6O[C@H](CO)[C@@H](O)[C@H](O)[C@H]6O[C@@H]6O[C@@H](C)[C@H](O)[C@@H](O)[C@H]6O)CCC5(C)C4CCC3(C)C1C2C (stereo not given in full)	inactive		
C=C(C)C(=O)O[C@H]1C[C@@](C)(OC(C)=O)[C@@]2(O)CC[C@@](C)(O)[C@H](OC(C)=O)[C@@]23OC(=O)C(COC)=C13	inactive		
CC[C@H]1OC(=O)[C@H](C)[C@@H](OC2C[C@@](C)(OC)[C@@H](O)[C@H](C)O2)[C@H](C)[C@@H](OC2O[C@H](C)C[C@H](NC)[C@H]2O)[C@](C)(O)C[C@@H](C)CN(C)[C@H](C)[C@@H](O)[C@]1(C)O (stereo not given in full)	inactive		
O=CCCCC=O	inactive		
CCOc1ccc2c(c1)C(C)=CC(C)(C)N2	inactive		
O=C(c1ccc(F)cc1)C1CCN(CCn2c(=O)nc3n(c2=O)CCCC3)CC1	inactive		
COC(=O)C1C(CC(C)=O)C=CC(O)C12Oc1cc(C)cc(O)c1C2=O (stereo not given)	inactive		
O=S(=O)(NC1CCNCC1)c1cc(S(=O)(=O)c2ccccc2)ccc1C(F)(F)F	inactive		
CC(=O)Oc1cc(C)c(OC(C)=O)c2ccccc12	inactive		
C[C@]12O[C@H](C[C@]1(O)CO)n1c3ccccc3c3c4c(c5c6ccccc6n2c5c31)CNC4=O	4.61 µM (active)		
CC1C(=O)CC2C3C(O)CC(C(=O)O)C12CC3(C)C (stereo not given)	inactive		
N[C@H](C(=O)O)[C@@H]1CC(Cl)=NO1	4.11 µM (active)		
CCc1nc(C(N)=O)c(Nc2ccc(N3CCC(N4CCN(C)CC4)CC3)c(OC)c2)nc1NC1CCOCC1	5.7 µM (active)		
C=C1CC[C@H]2[C@@](C)(CCC(O)[C@@]2(C)CO)[C@@H]1C/C=C(/C(=O)O)C(O)CO (stereo not given in full)	inactive		
